Shown are actives, neighbours in structure and some others; about 12% of the full set was active somewhere.
USP30 inh = inhibitors of human USP30 deubiquitinase; Q70CQ3; purified USP30, Ub-rhodamine cleavage fluorescence; inhibition, % at 25 µM; actives 5.3% (n = 47,000); AID 1645860
USP17 block = inhibitors of human USP17 deubiquitinase; purified USP17, Ub-rhodamine cleavage fluorescence, 3 h; inhibition, % at 50 µM; actives 6.5% (n = 47,000); A8MUK1
UCHL1 inh = human UCHL1 deubiquitinase inhibition. AID 1645859. P09936. purified UCHL1, Ub-rhodamine cleavage fluorescence. inhibition, % at 20 µM. actives 0.2% (n = 47,000)
USP8 inh = human USP8 deubiquitinase inhibition | P40818 | purified USP8, Ub-rhodamine cleavage fluorescence, 30 min | inhibition, % at 20 µM | actives 4.2% (n = 47,000) | AID 1645853
USP10 inh = blocks human USP10 ubiquitin-rhodamine cleavage; Q14694; purified USP10, Ub-rhodamine fluorescence, 60 min; inhibition, % at 20 µM; actives 1.1% (n = 47,000)
Target sequence (Q14694 whole entry, looked up): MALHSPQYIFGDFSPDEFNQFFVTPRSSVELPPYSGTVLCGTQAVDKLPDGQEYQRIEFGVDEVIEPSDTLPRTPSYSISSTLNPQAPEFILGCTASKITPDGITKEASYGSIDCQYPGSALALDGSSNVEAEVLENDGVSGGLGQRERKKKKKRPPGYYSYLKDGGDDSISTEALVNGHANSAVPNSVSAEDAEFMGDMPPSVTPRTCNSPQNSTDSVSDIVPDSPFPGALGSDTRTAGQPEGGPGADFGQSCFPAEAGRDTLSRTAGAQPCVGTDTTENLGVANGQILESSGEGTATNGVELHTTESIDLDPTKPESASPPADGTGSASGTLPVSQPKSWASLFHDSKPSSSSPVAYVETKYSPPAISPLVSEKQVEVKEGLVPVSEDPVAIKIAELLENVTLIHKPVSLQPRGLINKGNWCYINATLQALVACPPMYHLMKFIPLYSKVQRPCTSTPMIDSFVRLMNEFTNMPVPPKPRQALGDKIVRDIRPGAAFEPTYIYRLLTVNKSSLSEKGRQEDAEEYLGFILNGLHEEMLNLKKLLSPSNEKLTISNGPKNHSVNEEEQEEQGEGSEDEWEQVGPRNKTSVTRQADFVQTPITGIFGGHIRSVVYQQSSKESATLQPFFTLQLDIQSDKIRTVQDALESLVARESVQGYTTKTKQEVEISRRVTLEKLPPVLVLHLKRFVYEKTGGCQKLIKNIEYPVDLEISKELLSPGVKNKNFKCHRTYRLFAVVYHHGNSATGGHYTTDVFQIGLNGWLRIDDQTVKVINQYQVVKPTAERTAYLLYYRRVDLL
USP7 inh = inhibitors of human USP7 deubiquitinase; AID 1645854; inhibition, % at 20 µM; actives 0.3% (n = 47,000); purified USP7, Ub-rhodamine cleavage fluorescence
Starred values were filed as active, the others as inactive; i = inactive; nt = no result shown. Cut-off read from the data, not from the text of the source: active = inhibition above about 30%; inactive = the rest.

SMILES | USP30 inh | USP17 block | UCHL1 inh | USP8 inh | USP10 inh | USP7 inh
Cc1nc(Cn2cnc(-c3nc(C(=O)N4CCCC4)c4ccccn34)c2)cs1 | -64.8 | -44.5 | -3.4 | -99.7 | -6.7 | -2.8
COc1ccc2cc(CCNC(=O)C3(c4ccc(Cl)cc4)CCCC3)c(=O)[nH]c2c1 | 9.3 | 43.4* | 2.5 | 0.4 | -1.2 | 1.8
CC(C)=CCc1c2c(c3occ(-c4ccc(O)cc4)c(=O)c3c1O)C=CC(C)(C)O2 | 56.5* | 90.6* | 9.6 | 16.5 | 29.9 | 2.3
O=C(CSc1ncnc2c1oc1ccccc12)NC1CCCCC1 | 32.5* | 11.4 | 0.0 | 9.0 | -2.1 | 1.0
C=C1CCC[C@]2(C)C[C@H]3OC(=O)C(CN(C)C[C@@H](O)c4cccc(O)c4)[C@H]3C[C@@H]12 (some centres undefined) | -52.8 | -16.0 | -15.8 | -5.1 | -1.9 | -13.0
Cc1ccc(Cn2nnc(-c3noc(-c4ccc[nH]4)n3)c2C)cc1 | 21.8 | 20.5 | 4.6 | 5.0 | 8.8 | -115.3
N#Cc1cc2c([nH]c1=O)CC(c1ccccc1)C/C2=N\Nc1ccccc1 (centres undefined) | -54.4 | 0.5 | 4.2 | 50.9* | -1.5 | -15.3
Cc1ccc(CN2C(=O)CCc3c(C)nc(-c4ccncc4)nc32)o1 | i | -139.7 | -39.3 | -21.4 | -5.4 | -42.7
CCOC(=O)c1ccc(NC(=O)Cn2c(=O)n(-c3ccc(CC(=O)NCc4ccco4)cc3)c(=O)c3ccccc32)cc1 | 7.0 | 21.0 | -0.4 | 58.3* | 33.3* | 8.8
Cc1ccc2c(c1)c(=O)c(C(=O)c1ccccc1)cn2CC(=O)Nc1ccc(C)c(Cl)c1 | 26.1 | 6.4 | 4.9 | 58.9* | 14.6 | 17.9
COc1ccc(-c2cc(C(F)F)n3ncc(C(=O)NCc4cnn(C)c4C)c3n2)cc1 | 12.2 | 2.5 | 3.4 | 0.2 | -3.9 | 3.7
CCn1ccc2ccn(CC(=O)NCc3ccc4c(c3)OCO4)c(=O)c21 | -4.6 | -4.8 | -1.5 | -5.8 | -1.0 | -0.9
Cc1cc(C)nc(NC(=O)c2ccn(COc3ccc(F)cc3)n2)c1 | 32.4* | 3.7 | 2.7 | 6.3 | -0.3 | 3.1
C=C/C(C)=C/[C@@]1(C)SC(=O)C(C)=C1O | -17.1 | 26.3 | 21.3 | 41.0* | 18.3 | -9.1
Cc1cc(C)cc(NC(=O)C2C3C=CC4(O3)C2C(=O)N(Cc2ccc3c(c2)OCO3)C4C(=O)NC2CCCCC2)c1 (centres undefined) | -34.4 | -11.7 | -0.5 | 4.4 | 9.3 | -10.8
CC(C)CC1NC(=O)C2CC(O)CN2C1=O (centres undefined) | 37.1* | 19.0 | 3.4 | 11.7 | 0.0 | 8.7
Cc1cccc(CNC(=O)C2CCCN(S(=O)(=O)Cc3ccccc3Cl)C2)c1 (centres undefined) | 38.7* | 21.8 | 0.7 | 7.1 | 13.6 | 0.5
Cc1ccc2c(c1)OCC(=O)N2Cc1nc(-c2cccc(F)c2)no1 | 35.1* | 13.0 | 2.1 | 17.9 | 5.0 | 4.7
COC(=O)c1ccc(N2CCN(C(C)=O)CC2)c(NC(=O)c2ccc(OCc3ccccc3)cc2)c1 | 29.7 | 11.6 | 9.8 | 20.5 | 4.3 | 7.9
Cc1nc(-c2cccc(NC(=O)C3CC(=O)N(c4ccc(C)c(C)c4)C3)c2)no1 (centres undefined) | -387.7 | -29.8 | -23.6 | -5.8 | -4.6 | -17.0
Cc1nc(NCCc2ccc(S(N)(=O)=O)cc2)c2oc3ccccc3c2n1 | 36.2* | 29.6 | 2.5 | 3.9 | 18.4 | 11.5
CC(C)c1ccc(NC(=O)C2C3C=CC4(O3)C2C(=O)N(CCCN(C)Cc2ccccc2)C4C(=O)NC2CCCCC2)cc1 (centres undefined) | 1.3 | -12.5 | 1.0 | -37.7 | -2.8 | -22.1
COc1ccccc1OC(C)C(=O)Nc1ccc2c(c1)NC(=O)CO2 (centres undefined) | 2.5 | -18.2 | 0.5 | -78.9 | -10.4 | -2.1
O=C(NC1CC1)c1nc(-c2cn(-c3ccc(Cl)cc3)nn2)no1 | 19.1 | 17.9 | 1.0 | 39.6* | 5.9 | 12.1
Cc1ccc(Oc2ccccc2NC(=O)CSc2nc(N)nc(N)n2)cc1 | -108.0 | 42.9* | -5.3 | -0.1 | -6.1 | -11.9
SMILES | USP30 inh | USP17 block | UCHL1 inh | USP8 inh | USP10 inh | USP7 inh
CC1(C)C=Cc2cc(O)ccc2O1 | -7.8 | 40.4* | -1.4 | 6.2 | 0.3 | 0.0
COc1ccc(S(=O)(=O)Nc2ccccc2OC)cc1NC(=O)COc1cccc(F)c1 | 13.0 | -8.9 | 1.8 | -6.9 | 8.6 | 4.6
O=C(NCc1cccc(NC(=O)C2CC2)c1)Nc1cccc2ccccc12 | 15.7 | 54.3* | 0.5 | 3.6 | 13.3 | 3.2
Cc1nc2cc3c(cc2n1CC(=O)NCCc1ccc(F)cc1)OCCO3 | 3.9 | 0.3 | -5.1 | -3.4 | -0.6 | -13.0
COC(=O)c1ccccc1NC(=O)Cn1c(=O)n(Cc2ccc(C(=O)NCc3ccco3)cc2)c(=O)c2ccccc21 | 1.5 | 16.0 | 9.9 | 38.7* | 32.4* | 13.8
O=C(Nc1cccnc1Cl)c1cc(-c2ccco2)on1 | nt | -3.1 | -8.8 | -21.9 | -5.0 | -14.5
COc1ccc(NC(=O)Cn2c(=O)n(Cc3ccco3)c(=O)c3ccc(C(=O)NC4CCCC4)cc32)cc1 | 9.5 | 11.1 | 0.7 | 60.2* | 49.0* | 13.3
COCCCn1c(C(=O)N2CCC(C)CC2)cc2c(=O)n3cccc(C)c3nc21 | 6.6 | 0.8 | -1.8 | 12.3 | -1.1 | -8.2
O=C(CSc1n[nH]c(-c2ccc(F)cc2)n1)Nc1ccc(F)cc1 | -0.7 | -6.5 | 0.1 | 0.7 | 5.2 | -26.2
COc1ccc(NC(=O)CCCCn2c(=O)c3ccccc3n(Cc3cccc([N+](=O)[O-])c3)c2=O)cc1 | 10.5 | 33.2* | 4.1 | 21.4 | 1.0 | 4.1
N#Cc1ccccc1OCC(=O)NCCc1c[nH]c2ccccc12 | 2.1 | -5.5 | 1.2 | 2.4 | 0.8 | 0.2
COc1cccc(-n2cnc3cc(C(=O)NCc4ccncc4)ccc3c2=O)c1 | 31.0* | 25.3 | 0.5 | 57.6* | 0.6 | 0.1
O=C(NCc1cccnc1)c1cccc(-c2ccc(N3CCCC3)nc2)c1 | nt | -1.1 | 0.0 | 1.6 | -2.2 | -10.7
CCN(CC)C(=O)CN1CCC2(CCC1=O)CNC(=O)c1ccc(OC)cc1O2 (centres undefined) | 3.3 | 1.1 | 0.1 | -1.3 | 0.1 | 0.4
COc1ccc(CN2C(=O)N[C@@H](CCC(=O)Nc3cccc(OC)c3)C2=O)cc1 | 3.9 | 44.7* | 0.7 | 11.8 | 4.2 | 4.1
Cc1nc2sccn2c1-c1nc(-c2cc(Cl)ccc2Cl)cs1 | 45.7* | 49.5* | 1.6 | 5.2 | 0.4 | 1.8
COC(=O)c1ccc(N(C(=O)c2ccco2)C(C(=O)NC2CCCC2)c2ccc(N3CCOCC3)cc2)cc1 (centres undefined) | 0.2 | -3.5 | -3.4 | -9.0 | 1.8 | 4.4
CSc1ccc(C2NC(=O)NC(C)=C2C(=O)c2ccc(Cl)cc2)cc1 (centres undefined) | -11.3 | -0.1 | 4.6 | 3.7 | 5.5 | -9.3
O=C(Nc1ccc(S(=O)(=O)Nc2cc(Cl)cc(Cl)c2)cc1)c1c(F)cccc1Cl | 25.0 | 43.5* | 4.4 | -11.0 | 34.3* | 11.7
CCOc1ccccc1CNC(=O)C(CC)n1sc2ccccc2c1=O (centres undefined) | 1.9 | 7.4 | 3.7 | -24.0 | 5.8 | 5.5
Cc1ccc(-c2nc3ncccc3o2)cc1NC(=O)COc1ccc([N+](=O)[O-])cc1 | -23.2 | 40.5* | 0.5 | -6.0 | -3.0 | 0.0
CCCCCn1c(=O)[nH]c2cc(C(=O)NCCN3CCC(Cc4ccccc4)CC3)ccc2c1=O | 43.8* | 21.3 | -0.1 | 15.2 | 1.9 | 4.0

Screening data as filed in PubChem BioAssay.
